# Screens from PubChem.
# Rows were chosen to be rich in hits. Some 2.9% of all compounds tested hit in one or more screens of this group.
# KDM5B inhibitor: inhibitors of human KDM5B histone demethylase. Q9UGL1. Potency, µM (series often up to 57.7 µM), usual class: inhibitors. KDM5B demethylase, FDH-coupled NADH fluorescence (FDH is formaldehyde dehydrogenase). hit rate 2.6% among 220,000. AID 1347165; also: potency is read from the fitted curve at half-maximal effect; 0% is about no effect; nearly all actives have a fitted effect of over 70% in size
#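 Compound dilutions met 200 nM (final) KDM5BΔAP for 10 min at room temperature before substrate addition. The substrate mix held 12.5 µM H3K4me3 with cofactors 25 µM α-ketoglutarate and 50 µM Fe²⁺. NADH signal gain over 30 min defined activity.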
# SNCA expr inhib: reduces expression of the alpha-synuclein gene; hit rate 0.17% among 140,000; Potency, µM (series often up to 57.2 µM), for the others: top-dose activity change, negative = inhibition, actives largely listed as inhibitors; HEK-293 SNCA-luciferase knock-in, luminescence, 24 h;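 also: potency is read from the fitted curve at half-maximal effect; plate controls were DMSO cells for no effect and cell-free wells for full effect; nearly all actives have a fitted effect of over 45% in size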
# IP6K1 inhibitor: inhibitors of human IP6K1; Q92551; hit rate 0.81% among 140,000; AID 1645851; activity change, % (series mostly up to about 58 µM); IP6K1 kinase, ADP-Glo luminescence, 2 h; hits give low values; in the data active = activity change below about -25%; also: % is scaled to controls: 0 for no effect and ±100 for the full control effect
# Target sequence (Q92551 whole entry, looked up): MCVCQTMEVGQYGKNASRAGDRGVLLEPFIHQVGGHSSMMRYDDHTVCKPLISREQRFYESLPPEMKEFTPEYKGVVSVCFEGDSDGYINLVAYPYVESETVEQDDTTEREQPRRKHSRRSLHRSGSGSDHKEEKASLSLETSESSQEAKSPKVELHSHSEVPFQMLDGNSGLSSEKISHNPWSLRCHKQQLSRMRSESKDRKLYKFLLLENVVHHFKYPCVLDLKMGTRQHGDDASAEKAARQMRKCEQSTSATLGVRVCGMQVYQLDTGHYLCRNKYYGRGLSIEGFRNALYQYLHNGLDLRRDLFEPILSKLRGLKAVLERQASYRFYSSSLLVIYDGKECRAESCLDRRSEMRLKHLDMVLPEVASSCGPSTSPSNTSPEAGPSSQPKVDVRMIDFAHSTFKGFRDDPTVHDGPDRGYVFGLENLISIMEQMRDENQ
#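 ADP-Glo luminescence measures ADP made by human IP6K1 during a 2 h RT reaction with ATP/IP6 (mix at 1.3 mM/130 uM); top library doses 57.5 and 19.1 uM final.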
# SNCA viab count: counter-screen for SNCA expression inhibitors: cell viability. Potency, µM (series often up to 57.1 µM), without a hit: at the highest dose activity change, negative = cytotoxicity, usual class: cytotoxic. hit rate 0.12% among 150,000. HEK-293-SNCA-luc viability, GF-AFC fluorescence, 24 h. AID 1671193;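 also: potency is read from the fitted curve at half-maximal effect; 0% = DMSO-treated cells and -100% = medium-only wells without cells; nearly all actives have a fitted effect of over 30% in size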
#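 Cytotoxicity counterscreen: after 24 h compound treatment of genome-edited SNCA-luciferase HEK-293 cells, live-cell protease substrate GF-AFC read by fluorescence after 30 min; activity scaled between DMSO (0%) and medium-only (-100%), curves Hill-fitted.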
# IP6K1 conf: confirmation of human IP6K1 inhibitors; AID 1645852; recombinant IP6K1 kinase, ADP-Glo luminescence, 2 h; Potency, µM (series often up to 49 µM), for the others: top-dose activity change, negative = inhibition, most hits filed as inhibitors; shares compounds with IP6K1 inhibitor; hit rate 13% among 1,200; also: potency is read from the fitted curve at half-maximal effect; % is scaled to controls: 0 for no effect and ±100 for the full control effect; nearly all actives have a fitted effect of over 65% in size
# Starred values were filed as active, the others as inactive; i = inactive; ? = inconclusive; / = no result given; [ ] = dose if it differs, or a comment. Unless noted, calls follow the shape of the dose curve; as a rule, active = well fitted curve in the direction sought with a large enough effect; inconclusive = small, poorly fitted or top-dose-only effect, or another doubt; inactive = no such curve, though single readings can be large; an effect the other way counts as inactive or inconclusive.
SMILES,KDM5B inhibitor,SNCA expr inhib,IP6K1 inhibitor,SNCA viab count,IP6K1 conf
CCCN1CCCCC12Cc1ccccc1CN(C(=O)C1CCN(C)CC1)C2 (centres undefined),i,22.3%,1.4,-10.5%,/
O=C(c1nnc(CNCc2cccc(F)c2)n1-c1cccnc1)N1CCC[C@@H]1C(c1ccccc1)c1ccccc1,i,-10.9%,1.4,0.7%,/
O=C(C1CCN(Cc2ccccc2-c2cccnc2)CC1)N1CCCCC1,/,0.8%,-1.4,1.6%,/
Cc1ccc(NC(=O)NCc2c(-n3cccc3)sc3c2CCCC3)c(Cl)c1,i,-17.0%,-27.0*,0.3%,-19.5%
CCN1C(=O)CCN(Cc2cn(C)c3ccccc23)CC12CCOCC2,/,-0.9%,3.7,2.8%,/
CCCCn1c(=O)c(C(=O)NCCc2ccc(F)cc2)nc2cccnc21,/,-29.6%,-26.5*,1.3%,-10.3%
COc1ccc(-c2cccc(C(=O)O)c2)cc1,i,/,/,/,/
COc1ccc(-c2cc3c(ccn3Cc3ccncc3)c(N3CCOCC3)n2)cn1,?,26.0%[87.6 µM],-14.4,9.0%[87.6 µM],/
CCC(=O)c1cc(-c2ccc(Cl)cc2)n(-c2ccc(S(N)(=O)=O)cc2)c1C,/,/,-34.0*,-12.9%,?
O=[N+]([O-])c1cc(S(=O)(=O)Nc2ccc(Cl)cc2)ccc1N/N=C/c1ccsc1,i,/,/,/,/
Cc1ccc(-c2nnn3c2nc(N2CCC(C)CC2)c2ccccc23)cc1,?,82.8%,-28.9*,-15.2%,-8.9%
NCc1ccccc1Oc1ccc(F)c(Cl)c1,i,-21.1%[87.6 µM],-17.4,6.5%[87.6 µM],/
COc1c(Br)c(CC2CC(c3ccc(F)cc3)=NO2)c(OC)c2c1OCO2 (centres undefined),i,/,/,/,/
Cc1cc(=O)[nH]c2nnc(SCC(=O)Nc3ccc(OC(F)(F)F)cc3)n12,i,6.8%,-25.2*,2.0%,5.7%
COc1ccc(-c2ccc3ncc(Nc4ccncc4)n3n2)cc1OC,i,-21.9%[87.6 µM],-15.2,-26.7%[87.6 µM],/
Cc1cccc(CN2CCNc3cnc(OCc4cccnc4)cc3C2)c1,17.8µM*,-24.0%[87.6 µM],2.2,-11.1%[87.6 µM],/
Cc1ccc(CCNC(=O)c2nn(C)c3c2CSc2ccccc2-3)cc1,?,9.6%,-28.9*,8.1%,-17.6%
CNC(=O)c1cc(-c2cnc(OC)nc2)cc2c1OCCN2Cc1cccnc1,i,-2.8%[87.6 µM],-23.2,13.5%[87.6 µM],/
COc1ccc(Cl)cc1NC(=O)CN(C)S(=O)(=O)c1ccc(Br)s1,i,?,-26.2*,2.7%,28.8%
O=C(NC1CC1)c1ccc2nnc(-c3cncc(Cl)c3)n2c1,/,-8.0%[87.6 µM],7.5,-0.1%[87.6 µM],/
COc1cc(C=O)c(Br)cc1OC(C)C,i,/,/,/,/
COc1cccc(OC(=O)CSc2nnc(-c3ccc4c(c3)OCO4)o2)c1,?,?,-32.0*,1.5%,?
CC1CCN(C(=O)CSc2nc(-c3ccccc3)no2)CC1,?,35.8%,-26.2*,0.4%,?
COc1ncccc1-c1nccc2c(=O)cc(N(C)C3CCOCC3)oc12,i,-14.3%[87.6 µM],-4.3,3.8%[87.6 µM],/
Cc1ccc(-n2nc(CO)c(C(=O)NC(C)CCCc3ccccc3)n2)cc1 (centres undefined),i,40.4%,-31.0*,-7.9%,-18.5%
SMILES,KDM5B inhibitor,SNCA expr inhib,IP6K1 inhibitor,SNCA viab count,IP6K1 conf
COCc1nc(-c2ccc(OC3CCN(C(=O)c4nn(C)c5ccccc45)C3)cc2)no1 (centres undefined),i,?,6.5,-15.1%,/
C#C[C@]1(OC(C)=O)CC[C@H]2[C@@H]3CCC4=C/C(=N/O)CC[C@@H]4[C@H]3CC[C@@]21CC,/,112.2%[25.6 µM],-59.1*,33.2%[23.9 µM],?
O=C1CCN(C[C@@H](O)COCc2ccccc2)c2ccccc2CN1C1CCCC1,/,/,8.7,/,/
CCc1ccccc1NC(=O)c1ccc2nc(C(C)C)oc2c1,i,-20.7%,-36.1*,3.4%,-3.4%
CCCSc1nc2c(c(=O)[nH]c(=O)n2C)n1Cc1cccc(Br)c1,i,/,/,/,/
CN(C)C/C=C/C(=O)Nc1cccc(C(=O)Nc2ccc(Nc3nccc(-c4cccnc4)n3)cc2)c1,/,/,-28.6*,?,?
CNC(=O)c1cc(-c2ccc(C)cc2)cc2c1OCCN2Cc1cccnc1,?,-13.6%[87.6 µM],-28.7*,-5.0%[87.6 µM],?
COc1ccccc1-c1cccc(CN2CCC(NC(=O)c3ccccc3C)CC2)c1,/,/,16.8,/,/
CC(C)Cc1cc(C(=O)N2C[C@H](C3CC3)[C@@H](N)C2)n(C)n1,i,-16.9%,-8.3,2.1%,/
